The structures appear in SMILES notation. Records with an inconclusive call do not appear. Activity calls are given as the source filed them. The calls were made as follows: active = hit-call score of the fitted dose curve at least 0.9, where 1 is the maximum; inconclusive = response in the unintended direction; inactive = score below 0.9.

The nature of this test: Tanguay_ZF_120hpf_SNOU_legacy: (Legacy) Oregon State University Tanguay Lab 120 Hour Post-fertilization zebrafish Assay for Snout Malformation (AID 2283637). The protocol:
Tanguay_ZF_120hpf_legacy is a whole embryo, multiplexed endpoint assay using zebrafish larvae exposed for 120 hours post fertilization on a 96-well plate.Tanguay_ZF_120hpf_SNOU_legacy is one of one assay component(s) measured or calculated from the Tanguay_ZF_120hpf_legacy assay. It is designed to make measurements of zebrafish development as detected with brightfield microscopy of developing zebrafish embryos.Data from the assay component Tanguay_ZF_120hpf_SNOU_legacy was analyzed into 1 assay endpoints. This assay endpoint, Tanguay_ZF_120hpf_SNOU_legacy, was analyzed in the positive analysis fitting direction relative to DMSO as the negative control and baseline of activity. Using a type of morphology reporter, gain-of-signal activity can be used to understand changes in developmentals as they relate to the whole embryo. To generalize the intended target to other relatable targets, this assay endpoint is annotated to the zebrafish development intended target family, where the subfamily is embryonic snout morphogenesis.
Zebrafish husbandry: Tropical 5D wild-type adult zebrafish were housed in at an approximate density of 1000 per 100 gallon tank at the Sinnhuber Aquatic Research Laboratory, Oregon State University, Corvallis, OR. Each tank was kept at standard laboratory conditions of 28C on a 14-h light/10-h dark photoperiod in fish water consisting of reverse osmosis water supplemented with a commercially available salt (Instant Ocean). Spawning funnels were placed into the tanks the night prior, and embryos were collected and staged. To increase bioavailability, the chorion was enzymatically removed using pronase (63.6mg/ml, >/= 3.5U/mg, Sigma-Aldrich: P5147) at 4 hours post fertilization (hpf) using a custom automated dechorionator.Chemical exposures: Six hpf dechorionated embryos were placed 1 embryo per well in a 96-well plate prefilled with 90 ul of EM using automated embryo placement systems (AEPS). Ten microliters of each row of dilution plate 2 was added to 2 exposure plates. The final DMSO concentration used was 0.64% (vol/vol). Thirty-two embryos were also exposed to 5uM trimethyltin chloride (positive control). Plates were sealed to prevent evaporation and foil covered to reduce light exposure and kept in a 28C incubator. Embryos were statically exposed until 120 hpf. At 24 hpf, embryos were assessed for photomotor response using a custom photomotor response analysis tool (PRAT) and for developmental toxicity endpoints (MO24: mortality at 24 hpf, DP: developmental progression, SM: spontaneous movement, and NC: notochord distortion). At 120 hpf, locomotor activity was measured using Viewpoint Zebralab and assessed for 18 endpoints. Zebrafish acquisition and analysis program (ZAAP), a custom program designed to inventory, acquire, and manage zebrafish data, was used to collect developmental endpoints as either present or absent (i.e., binary responses were recorded). If mortality occurred for an embryo (at either 24 or 120 hpf), the non-mortality endpoints were not measured.
In the case of `COc1cc(S(=O)(=O)O)c(C)cc1N=Nc1c(O)ccc2cc(S(=O)(=O)O)ccc12`, the call was inactive.
With `NS(=O)(=O)c1cc2c(cc1Cl)NCNS2(=O)=O`, the outcome was inactive.
The same measure, in the same setting: the same measure for `COCCOCCOC`: “inactive”; for `O=[N+]([O-])C(CO)(CO)CO`: “inactive”.
For `Cc1cc(NC(=O)C(=O)O)cc(C)c1Oc1ccc(O)c2c1CCC2`, the AC50 (commonly the midpoint of the concentration-response curve, whichever way the signal moves) was 0.0742 µM (active).
`Cc1ccc(C(C)C)c(O)c1`: the result was inactive.
Take `CCCCCCCCCCCCCCCCCC(=O)O`: the call was inactive.
`CC(C)c1ccc(C(=O)N=C(N)N)cc1S(C)(=O)=O`: the result was inactive.
`O=C(O)Cc1ccccc1Nc1c(Cl)cccc1Cl`: the compound was called inactive.
As to `CCCCCCCCCCC`, the compound was called inactive.
For the compound `Nc1nc(N)c2nc(CNc3ccc(C(=O)N[C@@H](CCC(=O)O)C(=O)O)cc3)cnc2n1`, the call was inactive.
In the case of `COCCOC[C@H](CC1(C(=O)NC2CCC(C(=O)O)CC2)CCCC1)C(=O)Oc1ccc2c(c1)CCC2` (stereo not given in full), the compound was classed as inactive.
As for `NC(=O)Cn1c(=O)cc(CCN2CCN(c3nccc4sccc34)CC2)c2ccc(F)cc21`, the result was inactive.
`Cc1cccc(C)c1O`: the compound was called inactive.
On the same count and under the same terms, the same measure for `COc1ccc2c(c1)c(CC(=O)O)c(C)n2C(=O)c1ccc(Cl)cc1`: “inactive”; for `CCCCOC(=O)CCCCCCCCC(=O)OCCCC`: “inactive”.
As to `CCc1c(C(=O)NN2CCCCC2)nn(-c2ccc(Cl)cc2Cl)c1-c1ccc(Br)cc1`, the outcome was inactive.
On the same count and under the same terms, the entry for `O=c1[nH]cc(F)c(=O)[nH]1` is “inactive”.
For `CC(C)(C)c1cc(O)c(C(C)(C)C)cc1O`, the AC50 was 35.6 µM (active).
Consider `CCCCC(CC)COC(=O)CC(C(=O)OCC(CC)CCCC)S(=O)(=O)O` (stereo not given), for which the result was inactive.
On the same count and under the same terms, the same measure for `FC(F)(F)C(F)(F)C(F)(F)C(F)(F)C(F)(F)C(F)(F)CCI`: “inactive”.
With `CC(=O)Oc1ccccc1C(=O)O`, the compound was called inactive.
On to `COc1ccc(C)cc1N`, for which the compound was classed as inactive.
Consider `CC(CO)OC(C)CO` (stereo not given) (tested in a mixture with another compound), for which the result was inactive.
As for `Cc1cccc([N+](=O)[O-])c1C`, the compound was called inactive.
Consider `COc1cc(-c2nc(NC(=O)c3cc4cc(C)cc(C)c4n3CC(=O)O)sc2CCC2CCCCC2)c(OC)cc1Cl`, for which the compound was classed as inactive.
For `Nc1ccc2c(c1)C(=O)c1ccccc1C2=O`, the result was inactive.
In the case of `CCCCCCCCCCO`, the compound was classed as inactive.
In the case of `CCCCCCCC=O`, the compound was classed as inactive.
Consider `CCCCCCCCCCCC(=O)OC`, for which the call was inactive.
Same read-out and setting: the entry for `CCCCCCOCCO` is “inactive”.
`CCCCCCCCCCCCCO`: the result was inactive.
In the case of `Cc1cccc(Nc2cc(Cl)nc(SCC(=O)O)n2)c1C`, the result was inactive.
The same measure, in the same setting: the entry for `CC(=O)C(C)=CC1C(C)=CCCC1(C)C` (stereo not given) is “inactive”.
For the compound `CCNc1cccc(C)c1`, the compound was classed as inactive.
For `Oc1ccc2ccccc2c1N=Nc1ccccc1`, the AC50 is 43.8 µM (active).
Consider `Cc1ccccc1Cl`, for which the compound was called inactive.
With `CNC(=O)[C@H]1O[C@@H](n2cnc3c(NCc4cc(Cl)ccc4OCc4cc(C)no4)ncnc32)[C@H](O)[C@@H]1N`, the call was inactive.
Consider `CC1(C)CC(N=C=O)CC(C)(CN=C=O)C1` (stereo not given), for which the result was inactive.
`NCCO`: the outcome was inactive.

For the origin of these results see PubChem BioAssay (EPA / NIEHS).
